Test results from ChEMBL document CHEMBL4513146, “CO-ADD screening of Karazin Kharkiv National University (Ukraine) compounds”.
Potency and affinity values are given separately.

Columns and labels:
Staphylococcus aureus = conditions: Concentration 32 ug.mL-1;; ASSAY_TEST Inhibition of Bacterial Growth; detection method Absorption (OD600); MEDIA CAMHB; plate type 384well; NBS; CORNING #3640; time 18 hr
Escherichia coli = conditions: Concentration 32 ug.mL-1;; ASSAY_TEST Inhibition of Bacterial Growth; detection method Absorption (OD600); MEDIA CAMHB; plate type 384well; NBS; CORNING #3640; time 18 hr

Compound	Inhibition (Staphylococcus aureus)	Inhibition (Escherichia coli)
CSc1cccc(NC(=O)Cn2c(=O)c3nnc(C)n3c3ccccc32)c1	-2.91%	2.47%
CCOc1ccccc1CNC(=O)CCc1nnc2ccc(-c3ccc(C)cc3)nn12	9.96%	-0.64%
Cc1ccc(-c2cc3c4nn(CC(=O)Nc5ccc6c(c5)OCCO6)c(=O)n4ccn3n2)cc1C	13.07%	-3.26%
CCc1ccc(NC(=O)CSc2nnc3c(=O)n(-c4ccccc4)ccn23)cc1	7.36%	-2.07%
Cc1ccc(-c2ccc3nn(Cc4cccc(Cl)c4)c(=O)n3n2)cc1C	8.16%	-3.9%
Cc1ccc(NC(=O)Cn2nc3ccc(SC4CCCCC4)nn3c2=O)cc1C	-6.2%	-13.15%
CCCCOc1ccc(-c2cc3c4nnc(SCC(=O)Nc5cccc(C(C)=O)c5)n4ccn3n2)cc1	1.68%	1.11%
Cc1c(Cl)cccc1NC(=O)CSc1nc2ccccc2n2c(C)nnc12	7.92%	3.58%
Cc1ccc(CNC(=O)Cn2nc3c(Sc4ccc(C)cc4C)nccn3c2=O)cc1	-3.31%	-11.72%
Cc1ccc(-c2ccc3nn(Cc4cccc(Br)c4)c(=O)n3n2)cc1	2.3%	-6.95%
CCCCOc1ccc(-c2cc3c4nnc(SCC(=O)Nc5ccc(OC)cc5)n4ccn3n2)cc1	-5.31%	-9.08%
COC(=O)c1ccc(NC(=O)Cn2nc3ccc(C(=O)NCc4ccccc4)cn3c2=O)cc1	12.92%	-2.38%
O=C(Cn1nc2ccc(-c3ccc(Cl)cc3)nn2c1=O)N1CCN(c2ccccc2F)CC1	9.33%	-0.1%
Cc1cc2nn(CC(=O)Nc3cccc(C)c3C)c(=O)n2c(Nc2ccc(C)c(F)c2)n1	9.25%	-3.18%
CCCCOc1ccc(-c2cc3c4nnc(SCC(=O)Nc5cccc(C#N)c5)n4ccn3n2)cc1	-7.95%	-7.05%
CCCN(C)c1nccn2c(=O)n(CC(=O)Nc3ccc(Br)cc3)nc12	8.04%	-5.88%

Compound	Inhibition (Staphylococcus aureus)	Inhibition (Escherichia coli)
COC(=O)c1ccc(CN(c2ccc(C)cc2)S(=O)(=O)c2ccc3nnc(C)n3c2)o1	4.75%	-4.99%
Cn1c(=O)c2ccc(C(=O)NC3CCCCC3)cc2n2c(=O)n(CC#N)nc12	10.61%	1.2%
CCOc1ccc(N(Cc2cccc(F)c2)S(=O)(=O)c2ccc3nncn3c2)cc1	8.4%	-7.52%
COc1cc(OC)c(NC(=O)Cn2nc3c(Sc4ccc(C)cc4C)nccn3c2=O)cc1Cl	-8.98%	-14.71%
CCc1cccc(NC(=O)Cn2nc3c(SCc4ccc(Cl)cc4)nccn3c2=O)c1	-8.25%	-12.19%
CCc1nnc2ccc(S(=O)(=O)N(Cc3ccc(F)cc3)c3ccc(OC)cc3)cn12	6.39%	-3.2%
Cc1cc(C)cc(Nc2nc(C)cc3nn(CC(=O)Nc4ccc(F)cc4F)c(=O)n23)c1	11.96%	-0.48%
Cc1ccc(-c2noc(Cn3nc4ccc(-c5ccccc5)nn4c3=O)n2)cc1	-9.52%	-11.36%
COc1ccc(NC(=O)Cn2c(=O)c3nnc(C(C)C)n3c3ccccc32)cc1Cl	10.36%	0.69%
COc1ccc(NC(=O)C(C)Sc2nnc3c(=O)n(-c4ccc(C)c(C)c4)ccn23)cc1 (centres undefined)	7%	-4.16%
COc1cccc(CNC(=O)CSc2nnc3c4cc(-c5ccc(C)cc5)nn4ccn23)c1	-18.93%	-18.15%
Cc1ccc(C)c(-c2cc3c4nnc(SCC(=O)Nc5cccc(Br)c5)n4ccn3n2)c1	0.42%	-9.35%
COc1ccc(NC(=O)Cn2nc3cc(C)nc(Nc4ccc(F)cc4)n3c2=O)cc1F	9.09%	-0.97%
O=C(CSc1nc2ccccc2n2cnnc12)Nc1ccc2c(c1)OCCO2	6.86%	5.63%
Cc1cc2nn(CC(=O)Nc3ccc(C)c(F)c3)c(=O)n2c(Nc2ccc(C)c(F)c2)n1	6.9%	-1.96%
Cc1ccc(-c2cc3c4nnc(SCC(=O)Nc5ccccc5Br)n4ccn3n2)cc1	1.85%	-3.11%
